Among the data in PubChem BioAssay (NCI) are growth inhibition values, retold here.

Compounds without any hit were thinned out: in the full panel of roughly 79,000, 15% have a hit. Unmarked numbers belong to inactive results. The source made the active and inactive calls. Cut-off read from the data, not from the text of the source: active = growth inhibition above about 70%; inactive = the rest.

Assay [1] can be described thus: NCI Yeast Anticancer Drug Screen. Data for the rad50 strain (AID 155).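 Note: 0% = growth of vehicle-only cultures of the same strain.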 The settings on record: S. cerevisiae rad50 strain growth inhibition, active compounds read high. The gist of the method:
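Relative growth inhibition (compound vs vehicle) was measured in yeast with a defined repair-gene alteration.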

Assay [2] can be described thus: NCI Yeast Anticancer Drug Screen. Data for the mec2-1 strain (AID 157). As to conditions: S. cerevisiae mec2-1 strain, active compounds read high. The gist of the method:
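Yeast mec2-1 mutant treated with compound. Readout: growth inhibition vs vehicle controls.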

Assay [3] can be described thus: NCI Yeast Anticancer Drug Screen. Data for the sgs1 mgt1 strain (AID 161).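 Note: 0% = growth of cultures given vehicle only.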 The settings on record: S. cerevisiae sgs1 mgt1 strain, active compounds read high. The method, boiled down: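 Inhibition of yeast growth, normalised to vehicle-treated controls, is reported for a strain bearing genetic alterations in DNA damage repair.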
The nature of assay [4]: NCI Yeast Anticancer Drug Screen. Data for the cln2 rad14 strain (AID 165).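 Note: 0% = growth equal to vehicle treated cultures.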 As to conditions: S. cerevisiae cln2 rad14 strain, active compounds read high. The gist of the method:
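cln2 rad14 yeast strain; compound exposure; growth inhibition read vs vehicle controls.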

Assay [5] in a line: NCI Yeast Anticancer Drug Screen. Data for the bub3 strain (AID 167). As to conditions: S. cerevisiae bub3 mutant strain, active compounds read high. The gist of the method: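 Screening used yeast with an engineered genetic alteration affecting cell cycle control. Compound-exposed cultures were compared with vehicle cultures, and reduced growth was taken as inhibition.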
A short description of assay [6]: NCI Yeast Anticancer Drug Screen. Data for the mlh1 rad18 strain (AID 175). The settings on record: S. cerevisiae mlh1 rad18 strain growth inhibition, active compounds read high. The gist of the method: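 Yeast w/ defined DNA-repair lesions; compound exposure; growth vs vehicle controls → % inhibition.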
Where [7] appears, read: at 5.0 µM (retest, dose inferred, filed as 0.5).
[8] abbreviates: at 50.0 µM (retest, dose inferred, filed as 5.0).

For the compound `N#CC1C(=O)NC(=O)C(C#N)C1c1c(Cl)cccc1Cl` (stereo not given), the growth inhibition in assay [1] (setting [7]) is 5%; in assay [1] (setting [8]) it was 72% (active); in assay [1] (at 50.0 µM) it was 96.2% (active); in assay [2] (setting [7]), 1%; in assay [2] (setting [8]), 55%; in assay [2] (at 50.0 µM), 92.5% (active). Further, the growth inhibition was 4% in assay [3] (setting [7]); 91% (active) in assay [3] (setting [8]); 94% (active) in assay [3] (at 50.0 µM); 8% in assay [4] (setting [7]); 28% in assay [4] (setting [8]); 48.1% in assay [4] (at 50.0 µM). The growth inhibition in assay [5] (setting [7]) was -7%; in assay [5] (setting [8]), 74% (active); in assay [5] (at 50.0 µM), 91% (active); in assay [6] (setting [7]), 1%; in assay [6] (setting [8]), 93% (active); in assay [6] (at 50.0 µM), 94.7% (active).
Take `Oc1cccnc1CN1CCCCC1`: the growth inhibition is -5% in assay [1] (setting [7]); 19% in assay [1] (setting [8]); -11.7% in assay [1] (at 50.0 µM); 6% in assay [2] (setting [7]); 22% in assay [2] (setting [8]); -3.1% in assay [2] (at 50.0 µM). Also, the growth inhibition in assay [3] (setting [7]) is 7%; in assay [3] (setting [8]), 8%; in assay [3] (at 50.0 µM), -28.5%; in assay [4] (setting [7]), 14%; in assay [4] (setting [8]) it was 14%; in assay [4] (at 50.0 µM) it was 85.7% (active). For the same compound, the growth inhibition in assay [5] (setting [7]) was -21%; in assay [5] (setting [8]) it was 7%; in assay [5] (at 50.0 µM), -10.8%; in assay [6] (setting [7]) it was 19%; in assay [6] (setting [8]) it was 46%; in assay [6] (at 50.0 µM) it was -21.1%.
`O=[N+]([O-])/C(Cl)=C(\Nc1ccccc1)C(Cl)=C(Cl)Cl`: the growth inhibition in assay [1] (setting [7]) is 55%; in assay [1] (setting [8]), 99% (active); in assay [1] (at 50.0 µM), 88.2% (active); in assay [2] (setting [7]), 82% (active); in assay [2] (setting [8]), 99% (active); in assay [2] (at 50.0 µM), 92.2% (active). The growth inhibition is 73% (active) in assay [3] (setting [7]); 99% (active) in assay [3] (setting [8]); 88.8% (active) in assay [3] (at 50.0 µM); 64% in assay [4] (setting [7]); 99% (active) in assay [4] (setting [8]); 90.9% (active) in assay [4] (at 50.0 µM). For the same compound, the growth inhibition in assay [5] (setting [7]) was 76% (active); in assay [5] (setting [8]) it was 99% (active); in assay [5] (at 50.0 µM) it was 90.4% (active); in assay [6] (setting [7]), 83% (active); in assay [6] (setting [8]), 99% (active); in assay [6] (at 50.0 µM), 85.1% (active).
Take `Clc1ccc2c(NC3CCC(N4CCCCC4)CC3)ccnc2c1` (stereo not given): the growth inhibition in assay [1] (setting [7]) was 99% (active); in assay [1] (setting [8]), 97% (active); in assay [1] (at 50.0 µM), -13.2%; in assay [2] (setting [7]), 90% (active); in assay [2] (setting [8]), 97% (active); in assay [2] (at 50.0 µM), -25.6%. Moreover, the growth inhibition was 93% (active) in assay [3] (setting [7]); 98% (active) in assay [3] (setting [8]); -24.1% in assay [3] (at 50.0 µM); 76% (active) in assay [4] (setting [7]); 97% (active) in assay [4] (setting [8]); 27.1% in assay [4] (at 50.0 µM). Moreover, the growth inhibition in assay [5] (setting [7]) was 94% (active); in assay [5] (setting [8]) it was 97% (active); in assay [5] (at 50.0 µM), -79.4%; in assay [6] (setting [7]), 98% (active); in assay [6] (setting [8]), 97% (active); in assay [6] (at 50.0 µM) it was -16%.
As to `CC(=O)OC(c1ccc(Cl)cc1)c1ccc(Cl)cc1`, the growth inhibition was -43% in assay [1] (setting [7]); 1% in assay [1] (setting [8]); 16.5% in assay [1] (at 50.0 µM); -11% in assay [2] (setting [7]); -8% in assay [2] (setting [8]); -2% in assay [2] (at 50.0 µM). For the same compound, the growth inhibition in assay [3] (setting [7]) is -7%; in assay [3] (setting [8]), 20%; in assay [3] (at 50.0 µM) it was 18.8%; in assay [4] (setting [7]) it was -17%; in assay [4] (setting [8]), 4%; in assay [4] (at 50.0 µM), 8.85%. Moreover, the growth inhibition in assay [5] (setting [7]) was 2%; in assay [5] (setting [8]), 0%; in assay [5] (at 50.0 µM), 0.2%; in assay [6] (setting [7]) it was -22%; in assay [6] (setting [8]), 16%; in assay [6] (at 50.0 µM), 18.9%.
Turning to `Cc1ccc(C(=O)CCCN2CCOCC2)c(C)c1`, the growth inhibition in assay [1] (setting [7]) was 13%; in assay [1] (setting [8]), 46%; in assay [1] (at 50.0 µM), 77.5% (active); in assay [2] (setting [7]) it was 5%; in assay [2] (setting [8]), 30%; in assay [2] (at 50.0 µM), 38.8%. In addition, the growth inhibition in assay [3] (setting [7]) is 27%; in assay [3] (setting [8]) it was 57%; in assay [3] (at 50.0 µM), 58.8%; in assay [4] (setting [7]), 29%; in assay [4] (setting [8]) it was 63%; in assay [4] (at 50.0 µM) it was 50.5%. Also, the growth inhibition is 30% in assay [5] (setting [7]); 69% in assay [5] (setting [8]); 73.8% (active) in assay [5] (at 50.0 µM); 5% in assay [6] (setting [7]); 43% in assay [6] (setting [8]); 72.8% (active) in assay [6] (at 50.0 µM).
Consider `N#Cc1sc2c(c1OC(=O)c1ccc(Cl)cc1)c(=O)n(-c1ccccc1)c(=S)n2-c1ccccc1`, for which the growth inhibition in assay [1] (setting [7]) was -4%; in assay [1] (setting [8]) it was -16%; in assay [1] (at 50.0 µM), 1.5%; in assay [2] (setting [7]) it was 5%; in assay [2] (setting [8]), -24%; in assay [2] (at 50.0 µM) it was 2.4%. Besides, the growth inhibition was -3% in assay [3] (setting [7]); 0% in assay [3] (setting [8]); -0.45% in assay [3] (at 50.0 µM); 5% in assay [4] (setting [7]); 6% in assay [4] (setting [8]); 34.5% in assay [4] (at 50.0 µM). For the same compound, the growth inhibition was -3% in assay [5] (setting [7]); 2% in assay [5] (setting [8]); 4.95% in assay [5] (at 50.0 µM); -2% in assay [6] (setting [7]); 1% in assay [6] (setting [8]); -7.35% in assay [6] (at 50.0 µM).
In the case of `COP(=O)(OC)OCC1OC(n2cnc3c(N)ncnc32)C(O)C1O` (stereo not given), the growth inhibition in assay [1] (setting [7]) was -2%; in assay [1] (setting [8]) it was -2%; in assay [1] (at 50.0 µM), 96.5% (active); in assay [2] (setting [7]), 2%; in assay [2] (setting [8]), 2%; in assay [2] (at 50.0 µM), 95.9% (active). Further, the growth inhibition in assay [3] (setting [7]) is 0%; in assay [3] (setting [8]), -2%; in assay [3] (at 50.0 µM) it was 94.5% (active); in assay [4] (setting [7]), 4%; in assay [4] (setting [8]), 4%; in assay [4] (at 50.0 µM) it was 89.7% (active). In addition, the growth inhibition in assay [5] (setting [7]) was -1%; in assay [5] (setting [8]), -4%; in assay [5] (at 50.0 µM) it was 96.2% (active); in assay [6] (setting [7]) it was -3%; in assay [6] (setting [8]), -5%; in assay [6] (at 50.0 µM), 97.3% (active).
For `O=C(O)CCC(=O)NCCNC(=O)CC(=O)O`, the growth inhibition is -152% in assay [1] (setting [7]); -162% in assay [1] (setting [8]); 10.7% in assay [1] (at 50.0 µM); -52% in assay [2] (setting [7]); -51% in assay [2] (setting [8]); -14.8% in assay [2] (at 50.0 µM). Moreover, the growth inhibition in assay [3] (setting [7]) was -57%; in assay [3] (setting [8]), -63%; in assay [3] (at 50.0 µM), 43%; in assay [4] (setting [7]), -52%; in assay [4] (setting [8]), -48%; in assay [4] (at 50.0 µM), 36.3%. In addition, the growth inhibition in assay [5] (setting [7]) was -68%; in assay [5] (setting [8]), -79%; in assay [5] (at 50.0 µM), -1.55%; in assay [6] (setting [7]), -116%; in assay [6] (setting [8]) it was -107%; in assay [6] (at 50.0 µM) it was 9%.
As to `Cc1cccc(-c2csc(N)n2)c1`, the growth inhibition is 0% in assay [1] (setting [7]); 77% (active) in assay [1] (setting [8]); 61.1% in assay [1] (at 50.0 µM); 3% in assay [2] (setting [7]); 35% in assay [2] (setting [8]); 41% in assay [2] (at 50.0 µM). Further, the growth inhibition was 2% in assay [3] (setting [7]); 37% in assay [3] (setting [8]); 78% (active) in assay [3] (at 50.0 µM); -1% in assay [4] (setting [7]); 31% in assay [4] (setting [8]); 39.6% in assay [4] (at 50.0 µM). The growth inhibition was -1% in assay [5] (setting [7]); 44% in assay [5] (setting [8]); 31.1% in assay [5] (at 50.0 µM); 1% in assay [6] (setting [7]); 63% in assay [6] (setting [8]); 65.2% in assay [6] (at 50.0 µM).
